The values below come from PubChem BioAssay.

The term inhibition denotes the relative decrease from the control value, in per cent.

Active and inactive are the calls of the source.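 The calls were made as follows, unless noted: active = visually confirmed hit in the image check and inhibition above 20%; inconclusive = visually confirmed hit but inhibition not above 20%; inactive = no visual hit in the image check.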

Assay [1] in a line: inhibitors of TNFa-induced NFkB p65 translocation, primary screen, imaging, HUVEC, MLSMR starter and 10KST1 sets (AID 438;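 active = inhibition above 20% together with a positive visual image hit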;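 also: compound added about 3h40 before a 20 min TNFalpha stimulation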;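 as to inhibition: signal is the nuclear over cytoplasmic p65 intensity ratio per well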). The note with it: HUVEC TNFa-induced p65 nuclear translocation; cell count: measured here: nuclei count (cytotoxicity indicator), at 2.08 µM; inhibition: at 2 µM, stronger effect = higher value, 0% TNFa-plus-vehicle, 100% no-TNFa wells.
Assay [2] is described as follows: inhibitors of mutant huntingtin aggregation, primary screen, imaging, exon1htt(103Q)mCFP cells, high-content imaging (AID 483;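 active = visual image review flags a hit and inhibition of aggregation exceeds 20%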;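 also: compound exposure lasted 3 days before fixation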;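 as to nuclei count: percent of the per-plate median nuclei count of sample wells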). The conditions noted are these: exon1htt(103Q)mCFP cell line, aggregate imaging, at 2 µM; inhibition of aggregation: stronger effect = higher value; nuclei count: measured here: cell count, toxicity.
Assay [3] is described as follows: inhibitors of E-selectin induction by TNFa, primary screen, imaging, HUVEC, immunofluorescence, MLSMR starter and 10KST1 sets (AID 487).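 As to inhibition: signal is fraction of cell area covered by stained E-selectin grains.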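 As to nuclei count: 100% = median nuclei count of all wells on the same plate.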 The note with it: HUVEC TNFalpha-induced E-selectin immunofluorescence imaging, at 2 µM; inhibition: stronger effect = higher value; nuclei count: measured here: cell number, toxicity.
Assay [4] can be described thus: DUSP6 inhibitors restoring Erk phosphorylation by chemical complementation, primary imaging in DUSP6-transfected HeLa (AID 609;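 active = compounds giving at least 50% inhibition in the cell-based MKP-3 phosphatase rescue imaging test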;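 as to inhibition: phospho-Erk level distribution per well compared with pooled transfected vehicle control wells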). The conditions noted are these: HeLa MKP-3 transfected, phospho-Erk imaging KS statistic, at 10 µM, cells stimulated with TPA for 15 min.
In assay [5] the target is Dual specificity protein phosphatase 6 (Homo sapiens) (UniProt Q16828). Described as above. The note with it: HeLa MKP-3 transfected, phospho-Erk imaging KS statistic; at 10 µM; stronger effect = higher value; cells stimulated with TPA for 15 min.
Sequence of Dual specificity protein phosphatase 6 (Homo sapiens) (Q16828 whole entry, looked up): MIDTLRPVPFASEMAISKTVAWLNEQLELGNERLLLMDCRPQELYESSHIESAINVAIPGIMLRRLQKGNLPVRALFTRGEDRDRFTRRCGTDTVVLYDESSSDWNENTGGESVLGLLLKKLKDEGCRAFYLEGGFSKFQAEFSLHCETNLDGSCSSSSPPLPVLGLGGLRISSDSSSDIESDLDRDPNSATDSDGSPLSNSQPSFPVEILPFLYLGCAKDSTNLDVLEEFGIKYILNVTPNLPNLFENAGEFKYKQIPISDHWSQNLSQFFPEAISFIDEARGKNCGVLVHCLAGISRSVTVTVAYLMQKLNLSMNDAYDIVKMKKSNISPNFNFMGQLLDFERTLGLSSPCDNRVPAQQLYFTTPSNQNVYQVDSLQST
Assay [6] addresses Voltage-gated potassium channel subunit beta-2 (Rattus norvegicus) (UniProt P62483). Description: KvBeta enzyme negative modulators, primary screen, biochemical, NADPH fluorescence (AID 622;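 active = fluorescence slope higher than the sample average by over 3 SD, cut at about -0.22 in these data, passing the limit was not always enough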;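 also: slope of raw intensity against log time taken from 70 to 1610 s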). The note with it: recombinant KvBeta, 4-cyanobenzaldehyde reduction, at 10 µM, stronger effect = higher value.
Assay [7] has the same target. Description: KvBeta positive modulators, primary screen, biochemical, NADPH fluorescence (AID 623;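 active = NADPH fluorescence slope more negative than the mean of all samples by about 3 SD, 99.7% confidence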;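 also: fluorescence intensity change per second fitted from 20 to 320 s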). The conditions noted are these: Recombinant KvBeta, NADPH fluorescence decrease slope, 10 min; at 10 µM; stronger effect = lower value.
Assay [8] addresses Alpha-2C adrenergic receptor (Homo sapiens) (UniProt P18825). Nature of the assay: modulators of alpha2C/GIRK thallium flux, primary screen, cell-based, HEK293 alpha2C/GIRK1/2 (AID 624;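 active = fluorescence slope after compound addition differing from the mean of all screened samples at 99.7% confidence, in either direction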;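 also: slope of fluorescence ratio to pre-addition baseline per second over 15 to 24 s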). The conditions noted are these: thallium flux BTC fluorescence, at 10 µM, actives lie on both sides.
The target in assay [9] is Muscarinic acetylcholine receptor M4 (Homo sapiens) (UniProt P08173). Nature of the assay: compounds altering M4/GIRK thallium flux, either direction, primary screen, M4 allosteric agonist project, cell-based, HEK293 M4/GIRK, BTC-AM (AID 625;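 active = fluorescence slope after compound addition differing from the mean of all tested samples at 99.7% confidence, mostly higher but some lower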;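 also: thallium influx through GIRK channels coupled to M4 in HEK293 cells with BTC-AM dye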). The note with it: at 10 µM, actives lie on both sides.
Sequence of Muscarinic acetylcholine receptor M4 (Homo sapiens) (P08173 whole entry, looked up): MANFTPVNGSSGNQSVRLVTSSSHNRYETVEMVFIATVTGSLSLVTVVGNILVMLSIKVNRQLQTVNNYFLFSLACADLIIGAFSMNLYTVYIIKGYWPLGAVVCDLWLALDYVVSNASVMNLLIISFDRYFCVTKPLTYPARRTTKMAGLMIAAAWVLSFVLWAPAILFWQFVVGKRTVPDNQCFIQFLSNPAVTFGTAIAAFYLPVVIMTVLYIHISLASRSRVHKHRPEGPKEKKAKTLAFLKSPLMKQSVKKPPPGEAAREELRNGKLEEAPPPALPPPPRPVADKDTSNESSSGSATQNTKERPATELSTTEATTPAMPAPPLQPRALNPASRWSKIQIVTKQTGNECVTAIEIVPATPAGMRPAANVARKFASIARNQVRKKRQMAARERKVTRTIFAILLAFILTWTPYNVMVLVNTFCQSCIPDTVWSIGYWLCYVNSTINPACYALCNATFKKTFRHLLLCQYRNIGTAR
The nature of assay [10]: inhibitors of larval lipid processing in zebrafish, primary screen, whole organism, PED6 fluorescence, gall bladder and intestine (AID 686;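 active = a full or partial loss of lipid-probe fluorescence in the fish gall bladder, intestine or both, judged by eye; inactive = no fluorescence loss, or compound toxic to the fish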;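 also: larvae 5 to 7 days old with five fish per well; signal comes from phospholipase A2 cleavage of quenched PED6 carried via bile; overnight exposure to compound and PED6 before scoring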). The conditions noted are these: Zebrafish larvae PED6 lipid processing, fluorescence scoring; screened at 20 µM (by protocol).
Assay [11] is described as follows: inhibitors of Chlamydomonas gravitaxis, primary screen, whole organism, Chlamydomonas reinhardtii, WT vs cilia-less mutant, absorbance, 96-well (AID 463189;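 active = inhibition at or above 50% relative to wild type and mutant plate controls; inactive = inhibition below 50%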;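 also: 0% = wild type cc124 cells in DMSO and 100% = ciliumless bld1 mutant cells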). The conditions noted are these: OD600 absorbance, 2 days, at 10 µM, stronger effect = higher value.
Assay [12] can be described thus: inhibitors of Sendai virus-induced IRF3 signaling, primary screen, TLR/RLR signaling modifier project, cell-based, Sendai virus stimulus, luciferase, 10K MLSCN set (AID 602276;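 active = inhibition at or above 50% at 10 µM; inactive = inhibition below 50%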;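 also: firefly luciferase from ISG56 promoter only with Renilla not read in this screen; 0% = Sendai virus plus DMSO and 100% = medium plus DMSO without virus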). The conditions noted are these: HEK293 RL24 IRF3 luciferase reporter, at 10 µM, stronger effect = higher value. On the technique in general: A reporter such as luciferase makes a cellular process visible.

Assay [13] is described as follows: inhibitors of poly I:C-induced TLR3 signaling, primary screen, cell-based, poly I:C stimulus, luciferase, 10K MLSCN set (AID 602277;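 active = inhibition of the reporter signal at or above 50%; inactive = inhibition below 50%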). The conditions noted are these: HEK293-TLR3 RL24 IRF3 luciferase reporter, at 10 µM, stronger effect = higher value.
Where [14] appears, read: measured here: cell density z-score.
[15] abbreviates: measured here: nuclear c-Myc green intensity z-score.
[16] abbreviates: measured here: nuclear pErk red intensity z-score, stronger effect = higher value.

Sequence of Voltage-gated potassium channel subunit beta-2 (Rattus norvegicus) (P62483 whole entry, looked up): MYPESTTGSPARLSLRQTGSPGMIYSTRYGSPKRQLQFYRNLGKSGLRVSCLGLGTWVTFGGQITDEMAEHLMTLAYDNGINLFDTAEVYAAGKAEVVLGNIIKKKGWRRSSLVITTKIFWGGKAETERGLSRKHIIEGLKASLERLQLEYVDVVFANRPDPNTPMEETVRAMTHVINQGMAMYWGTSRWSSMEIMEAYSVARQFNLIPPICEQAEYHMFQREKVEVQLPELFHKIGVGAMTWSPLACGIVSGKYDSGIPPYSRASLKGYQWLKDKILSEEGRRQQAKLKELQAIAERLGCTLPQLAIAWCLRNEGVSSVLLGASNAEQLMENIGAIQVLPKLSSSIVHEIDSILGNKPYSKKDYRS
Sequence of Alpha-2C adrenergic receptor (Homo sapiens) (P18825 whole entry, looked up): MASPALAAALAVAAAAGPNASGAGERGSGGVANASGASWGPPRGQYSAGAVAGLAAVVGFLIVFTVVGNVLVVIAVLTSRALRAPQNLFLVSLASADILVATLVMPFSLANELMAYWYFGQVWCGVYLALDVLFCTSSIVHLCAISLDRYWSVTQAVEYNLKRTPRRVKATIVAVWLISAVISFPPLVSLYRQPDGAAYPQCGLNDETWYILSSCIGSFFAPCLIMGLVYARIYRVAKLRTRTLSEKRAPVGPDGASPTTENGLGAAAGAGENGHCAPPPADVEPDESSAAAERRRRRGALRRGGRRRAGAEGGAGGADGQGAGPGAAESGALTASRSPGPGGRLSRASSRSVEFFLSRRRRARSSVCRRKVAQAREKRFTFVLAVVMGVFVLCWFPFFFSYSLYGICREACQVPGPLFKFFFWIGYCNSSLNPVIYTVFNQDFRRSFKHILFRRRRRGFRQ

For `C=CCSc1nnc2n(CCc3ccccc3)c(=O)c3c4c(sc3n12)COC(C)(C)C4`, the cell count in assay [1] worked out at 492. Further, the inhibition is -1.7% (inactive) in assay [1]; -100% (inactive) in assay [3]; 9.91% (inactive) in [5]; 28.7% (inactive) in [11]; 0.226% (inactive) in [12]; -17.3% (inactive) in [13]. Besides, the inhibition of aggregation in [2] is 3.5% (inactive). Further, the nuclei count in assay [2] turned out to be 115%; in assay [3], 135%. The z-score in [4] (setting [14]) is 1.51; in [4] (setting [15]), -1.62; in [4] (setting [16]), -0.504. Besides, the fluorescence slope was -0.35 (inactive) in assay [6] and 0.0058 (inactive) in [9]. Further, in assay [7], the NADPH fluorescence slope is -1.2e-05 (inactive). Moreover, the slope in assay [8] was 0.00563 (inactive). In assay [10], the result was inactive.
Take `CC1(C(=O)CSc2nc3ccccc3s2)CCC(=O)O1` (stereo not given): the cell count in assay [1] came to 609. In addition, the inhibition in [1] is -11.4% (inactive); in [3], -179% (inactive); in assay [5], -4.27% (inactive); in assay [11], 6.36% (inactive); in [12], 6.48% (inactive); in assay [13] it was 21.8% (inactive). Besides, in [2], the inhibition of aggregation was -14.5% (inactive). Also, the nuclei count in assay [2] was 78.9%; in [3] it was 131%. Also, the z-score was 0.414 in assay [4] (setting [14]), -1.1 in assay [4] (setting [15]) and -0.368 in assay [4] (setting [16]). Moreover, the figures for the fluorescence slope in [6] and in [9] were -0.471 (inactive) and 0.00529 (inactive), respectively. In assay [7], the NADPH fluorescence slope was -0.000167 (inactive). Moreover, in [8], the slope is 0.00616 (inactive). Further, the result in [10] was inactive.
With `CC(C)CNC(=O)c1c(N)n(/N=C/c2ccccn2)c2nc3ccccc3nc12`, in [1], the cell count is 533. Besides, the inhibition was -2.3% (inactive) in assay [1]; -33.4% (inactive) in assay [3]; 4.37% (inactive) in assay [5]; 31.2% (inactive) in assay [11]; -0.468% (inactive) in assay [12]; -13.1% (inactive) in assay [13]. The inhibition of aggregation in assay [2] was -1.4% (inactive). Moreover, the results for the nuclei count in assay [2] and in assay [3] were 105% and 129%, respectively. For the same molecule, the values for the z-score in [4] (setting [14]), in assay [4] (setting [15]) and in assay [4] (setting [16]) were 1.46, -0.805 and -0.75, respectively. The fluorescence slope is -0.43 (inactive) in assay [6] and 0.0059 (inactive) in assay [9]. The NADPH fluorescence slope in [7] is -3.5e-05 (inactive). Besides, the slope in assay [8] was 0.00506 (inactive). Besides, the outcome in assay [10] was inactive.
In the case of `CCN(CC)CCCN1C(=O)C(=O)/C(=C(/O)c2ccc(C)cc2)C1c1ccccn1` (stereo not given), the cell count in assay [1] was determined as 546. Moreover, the inhibition in [1] was -2.6% (inactive); in assay [3], -85.1% (inactive); in assay [5], -2.29% (inactive); in assay [11], -0.742% (inactive); in assay [12], -25.3% (inactive); in [13] it was -18.7% (inactive). Moreover, the inhibition of aggregation in assay [2] was 21% (inactive). Further, the figures for the nuclei count in [2] and in assay [3] were 134% and 144%, respectively. The z-score is 0.34 in [4] (setting [14]), -0.315 in [4] (setting [15]) and -0.132 in assay [4] (setting [16]). The figures for the fluorescence slope in assay [6] and in [9] were -0.45 (inactive) and 0.00497 (inactive), respectively. Besides, the NADPH fluorescence slope in assay [7] was -3.6e-05 (inactive). Also, in [8], the slope is 0.0052 (inactive). In addition, the result in [10] was inactive.
Regarding `CC(=O)C1=C(NC(=O)c2ccccc2F)C[C@@H]2[C@H]1C2(C)C`, the cell count in assay [1] was 511. The inhibition in assay [1] is 0.8% (inactive); in assay [3], -94.2% (inactive); in assay [5], 11.9% (inactive); in [11] it was 13.1% (inactive); in assay [12] it was -7.48% (inactive); in assay [13] it was -10.2% (inactive). Besides, the inhibition of aggregation in assay [2] was -2.1% (inactive). Moreover, the results for the nuclei count in [2] and in assay [3] were 99.3% and 126%, respectively. Moreover, the z-score in assay [4] (setting [14]) was 0.289; in [4] (setting [15]) it was -1.02; in assay [4] (setting [16]), 0.959. Further, the fluorescence slope was -0.395 (inactive) in assay [6] and 0.00577 (inactive) in assay [9]. Further, in assay [7], the NADPH fluorescence slope is -7.2e-05 (inactive). The slope in assay [8] was 0.00586 (inactive). Moreover, in [10], the result was inactive.
